Smad3 FoxH1 inh – Smad3/FoxH1 peptide binding inhibitors, primary screen, biochemical, TR-FRET; Mothers against decapentaplegic homolog 3 (Homo sapiens), P84022; TR-FRET Smad3/Dy647-FoxH1 peptide binding, europium anti-His; inhibition, % at 25 µM; 88,000 tested, 0.29% active; AID 630, 2007;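 active = compounds that reduce the energy-transfer binding signal between the protein and its labelled peptide by more than half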;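 note: 0% = Smad3 plus labelled peptide maximal FRET and 100% = peptide-only background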
Target sequence (P84022 whole entry, looked up): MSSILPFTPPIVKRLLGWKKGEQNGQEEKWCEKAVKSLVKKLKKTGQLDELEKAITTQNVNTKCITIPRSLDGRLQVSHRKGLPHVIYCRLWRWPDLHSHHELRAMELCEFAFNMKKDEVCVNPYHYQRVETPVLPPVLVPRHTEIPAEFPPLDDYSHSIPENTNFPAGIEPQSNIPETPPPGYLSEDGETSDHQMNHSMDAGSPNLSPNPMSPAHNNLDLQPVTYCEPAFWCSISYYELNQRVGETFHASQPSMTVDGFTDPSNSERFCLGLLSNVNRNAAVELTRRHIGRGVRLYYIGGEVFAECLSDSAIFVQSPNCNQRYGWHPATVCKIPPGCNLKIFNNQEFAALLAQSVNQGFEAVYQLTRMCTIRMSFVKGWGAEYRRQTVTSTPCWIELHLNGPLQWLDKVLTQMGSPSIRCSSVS
Measles CPE – compounds protecting cells from measles virus cytopathic effect, primary screen, measles RdRp inhibitor project, single point, MLSMR library, absorbance; protection (pct of control), % at 4 µM; 140,000 tested, 1.5% active; Measles virus-infected cells, CPE protection; in the data active = protection mostly above about 24%, no sharp cut-off; inactive = mostly below about 26%
MT1-MMP txn act – MT1-MMP promoter reporter activation – cell-based, luciferase luminescence, primary screen; HT1080 MT1-MMP promoter luciferase reporter, overnight; stronger effect = higher value; activation factor at 10 µM; 86,000 tested, 0.16% active;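 active = activation factor of at least 2 for MT1-MMP transcription at 10 µM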
* = called active by the depositor; . = no result given; + = active, no number; [ ] = another dose, or the depositor's remark. This is a sample that favours compounds with a hit; in the whole collection about 1.7% have one here.

SMILES	Smad3 FoxH1 inh	Measles CPE	MT1-MMP txn act
O=C(NCc1ccc(F)cc1)C1CCCN(C(=O)Nc2ccccc2)C1 (stereo not given)	10	10	1.1
Nc1ccc(-n2nnnc2CN2CCOCC2)cc1	.	43*	.
Cn1c(C(=O)NCC2CCCO2)cc2oc3ccccc3c21 (stereo not given)	.	11	1.3
CCOC(=O)C(C(=O)OCC)C(Nc1cccc(Br)c1)c1ccccc1 (stereo not given)	.	31*	.
COc1ccc(OC)c(Nc2nc3nonc3nc2N2CCCCC2)c1	.	17	.
CCc1cccc(NC(=O)Cc2ccc([N+](=O)[O-])cc2)c1	.	6	.
COc1cccc(N=c2oc3ccccc3cc2-c2nc3ccccc3[nH]2)c1	.	12	.
CN(C)c1ccc(/C=N/NC(=O)C2COc3ccccc3O2)o1 (stereo not given)	.	17*	.
CCOC(=O)C1=C(C)N(CCCC(=O)O)C(=O)NC1c1ccccc1OS(=O)(=O)c1ccc2ccccc2c1 (stereo not given)	.	.	1.2
Cc1nc([N+](=O)[O-])cn1-c1nc2ccccn2c1[N+](=O)[O-]	0	.	.
CCOc1cc(C)nc(N2CCCC(C(=O)NCc3ccccc3F)C2)n1 (stereo not given)	1	19	1
O=C1CCCc2ccccc2N1Cc1c(Cl)cccc1Cl	.	4	.
COc1ccc(-n2ncc3c(=O)n(CC(=O)Nc4ccc(S(=O)(=O)N5CCOCC5)cc4)cnc32)cc1	.	60*	.
Cc1cccc2sc(NNC(=O)c3ccc4c(c3)OCCO4)nc12	.	37*	.
CCCCn1c(NC(=O)CC)c(C#N)c2nc3ccccc3nc21	16	10	1
Cc1ccc(NC(=O)c2ccc(CSc3nnc(-c4ccncc4)n3C)cc2)c(C)c1	.	100*	.
O=C(CN1CCCCCC1)Nc1cccc(Br)c1	11	2	1.1
CCCN(CCC)c1ncnc2c1cnn2-c1ccc(OC)cc1	-5	92*	0.6
CC(=O)[C@@]1(N=Nc2ccc(S(N)(=O)=O)cc2)CCOC1=O	52*	.	.
O=[N+]([O-])c1ccccc1S(=O)(=O)n1nnc2ccccc21	.	27	.
CC(C)Oc1ccc2ccccc2c1C=O	.	24*	.
Cc1ccc(C(=O)NN2C(=O)C3C4c5ccccc5C(c5ccccc54)C3C2=O)cc1 (stereo not given)	.	5	.
N#Cc1c(NC(=O)CCC(=O)O)ccc2ccccc12	-10	.	.
CN(Cc1cc(=O)[nH]c2ccccc12)C(=O)c1ccccc1	9	26	2.2*
S=c1nn[nH]n1C12CC3CC(CC(C3)C1)C2	-15	34*	1.1
SMILES	Smad3 FoxH1 inh	Measles CPE	MT1-MMP txn act
CCCCn1c(Cc2ccccc2)n[nH]c1=S	5	6	1.1
O=C(CNC(=O)c1ccco1)NCC(=O)OCc1cccc(Cl)c1	0	8	1.2
O=C(CCn1c(=O)[nH]c2ccsc2c1=O)Nc1ccc(F)c(F)c1	.	16	.
COc1ccc(CCNC(=O)NC2CCCCC2)cc1	2	13	1.3
CN(C)Cc1nsc(N(C)C)n1	3	.	.
CCCCc1c(O)nc(SCC(=O)N2CCOCC2)[nH]c1=O	4	31	1.1
O=P(O)(O)OP(=O)(O)O	-1	.	.
C[N+]1([C@H](CO)Cc2c[nH]c3ccccc23)Cc2ccccc2C1	3	.	.
O=C(O)C1C2C=CC(C3CC23)C1C(=O)O (stereo not given)	6	5	1.2
N#Cc1c(Nc2ccccc2)c(/C=N/N=C/c2ccccc2)c[nH]c1=O	.	26*	.
Cn1c(=O)c2c(nc(Cc3ccccc3)n2CC(=O)O)n(C)c1=O	-9	.	.
CCOC(=O)N1CCC(NC(=O)CCCN2C(=O)CSc3ncccc32)CC1	6	7	1.1
CCC(=O)NNc1ncnc2ccccc12	.	92*	.
Cn1c(=O)c2c(nc(NCc3ccccc3)n2CCCc2ccccc2)n(C)c1=O	7	1	0.9
COc1ccccc1NC(=O)CCC(=O)O	4	71*	.
N#Cc1c(/N=C/c2ccc(Br)s2)sc2c1CCC2	-1	4	2*
CCN1CCc2c(C#N)c(N3CCCCC3)nc(NCc3ccccc3)c2C1	7	0	1.1
COc1ccc(-c2cn3cccnc3n2)cc1F	.	29*	.
COc1cccc(C(=O)NC2CC3CCCC(C2)N3CC(=O)Nc2ccccc2)c1 (stereo not given)	81*	5	1.2
Cc1cccn2c(=O)c3cc(C(=O)Nc4ccc(N(C)C)cc4)n(C)c3nc12	63*[fluorescence artefact?]	.	0.9
COC(=O)[C@@]1(Cc2ccccc2)[C@H]2c3cc(C(=O)N(C)C)n(Cc4cc(F)c(F)c(F)c4)c3C[C@H]2CN1C(=O)c1ccccc1	.	.	1.2
Cc1cccc(CSc2nc3c(cc2C#N)CCC3)c1	58*[fluorescence artefact?]	26	1
COC(=O)[C@@H]1C[C@H]1[C@@H](NC(=O)c1cccnc1)c1ccccc1	.	.	1.2
Cc1ccc(C2=NN3C(C2)c2ccccc2OC32C(=O)Nc3ccccc32)cc1 (stereo not given)	-1	10	2*
CCCCCNC(=O)CSC1=N/C(=C\c2ccc(Cl)c(Cl)c2)C(=O)N1CC	.	41*	.
SMILES	Smad3 FoxH1 inh	Measles CPE	MT1-MMP txn act
O=C(O)c1ccccc1Nc1ccccc1C(=O)O	.	4	.
O=C(CNC(=O)c1cccs1)NCC(=O)OCc1cccc(Cl)c1	.	+	.
Cc1ccc(N2C(=O)C(NC(=O)c3ccccc3)(C(F)(F)F)C3=C2CC(C)(C)CC3=O)cc1 (stereo not given)	.	12	.
CC(C)c1ccccc1NC(=O)C1CN(S(=O)(=O)c2ccccc2)CCN1S(=O)(=O)c1ccccc1 (stereo not given)	.	10	.
CC(C)=C1C(=O)C(c2ccccc2)=C2CN3C(=O)N(CCc4ccccc4)C(=O)[C@]3(C)[C@H]21	.	.	1
CC(=O)NC(Cc1ccccc1C)C(=O)NC1CCN(c2ncccc2[N+](=O)[O-])CC1 (stereo not given)	.	13	.
CCCC[C@@H]1C[C@H]1C(NC(=O)c1cccs1)c1ccc(Cl)cc1 (stereo not given in full)	.	.	1.2
Cc1cc(SCC(=O)c2ccc3c(c2)OCO3)nc2ccccc12	4	31*	1
COc1ccc(S(=O)(=O)N(CC(=O)N2CCOCC2)Cc2ccccc2)cc1	0	18	1
COc1ccc(-c2c(C)[nH]n3c(=O)c(Cc4ccccc4)c(C)nc23)cc1	.	24	.
N#C/C(=C(/O)CN1CCCCC1)c1nc(-c2ccc(Cl)cc2)cs1	.	81*	.
Cc1cc2sc(C)[n+](CCCOS(=O)(=O)O)c2cc1C	-3	.	.
NNC(=O)CCc1ccc2ccc3ccccc3c2c1	36	.	.
O=C1c2ccccc2-c2nccnc21	2	1	1.2
O=C1C2C3C=CC(C4CC34)C2C(=O)N1Cc1ccco1 (stereo not given)	.	16	.
CCOc1ccccc1NC(=O)CCC(=O)O	-8	17	1.2
O=C(CCc1ccc(CCC(=O)c2cccs2)s1)c1cccs1	4	1	1.3
C[C@H](NC(=O)c1ccccc1Cl)C(=O)OC(C(=O)Nc1cc(C(F)(F)F)ccc1Cl)c1ccccc1 (stereo not given in full)	.	58*	.
COC(=O)C1C(=O)c2c([nH]c(C(=O)OC3CCCCC3)c2C)CC1C (stereo not given)	-17	33*	1.3
CC(C)(C)OC(=O)[C@H]([C@@H]1N[C@@H](C(=O)O)C(C)(C)S1)N1C(=O)c2ccccc2C1=O	-7	.	.
CCOc1ccc(/C(O)=C2/C(=O)C(=O)N(CC3CCCO3)C2c2ccco2)cc1 (stereo not given)	-1	26	1.2
Cc1nc2ccccn2c1C(=O)NN=C1C2CC3CC(C2)CC1C3	.	38*	.
CC(=O)N1C2(C=CC1(C)C(=O)NCc1ccccn1)CCCCC2 (stereo not given)	.	.	1.1
COc1ccc(Cl)cc1NC(=S)NCCC(c1ccccc1)c1ccccc1	.	4	.
Clc1ccc(-c2nc3nc4ccccc4nc3n2Cc2ccco2)cc1	1	28	1.3
O=C(/C=C/c1ccc([N+](=O)[O-])cc1)OCC(=O)N1c2ccccc2Sc2ccccc21	.	10	.
